# Data taken from PubChem BioAssay.
# Values without a mark were called inactive. For some assays here: Results with a measured potency or affinity are listed apart. The source made the active and inactive calls. Unless noted, no rule for the calls is given here.
# Assays:
# [1] = antimalarial activity against Dd2 strain (AID 2302;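 active = growth inhibition above 50% at the single 2 µM test dose, taken to imply half-maximal potency below 2 µM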;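 also: 0% = DMSO untreated growth and 100% = chloroquine plus artemisinin killed control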); conditions: P. falciparum Dd2 in RBCs, LDH growth readout, 72 h; at 2 µM; hits give high values
# [2] = human hepatoma cell viability loss – ATP luminescence, cytotoxicity control for P. falciparum antimalarial project, primary screen (AID 2303;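 active = inhibition above 50%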;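 also: 0% = DMSO wells and 100% = digitonin-killed cells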); conditions: HepG2 viability, 24-48 h, at 10 µM, hits give high values
# [3] = biological target: L-lactate dehydrogenase (Plasmodium falciparum (isolate CDC / Honduras)) (UniProt Q27743); experiment: PfLDH activity inhibition – cell lysate, 3D7 strain, counter-screen for P. falciparum growth inhibition project (AID 2304);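 also: 0% = vehicle and 100% = reference inhibitor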; conditions: P. falciparum 3D7 crude extract, LDH APAD/NBT absorbance; at 2 µM; hits give high values
# Sequence of L-lactate dehydrogenase (Plasmodium falciparum (isolate CDC / Honduras)) (Q27743 whole entry, looked up): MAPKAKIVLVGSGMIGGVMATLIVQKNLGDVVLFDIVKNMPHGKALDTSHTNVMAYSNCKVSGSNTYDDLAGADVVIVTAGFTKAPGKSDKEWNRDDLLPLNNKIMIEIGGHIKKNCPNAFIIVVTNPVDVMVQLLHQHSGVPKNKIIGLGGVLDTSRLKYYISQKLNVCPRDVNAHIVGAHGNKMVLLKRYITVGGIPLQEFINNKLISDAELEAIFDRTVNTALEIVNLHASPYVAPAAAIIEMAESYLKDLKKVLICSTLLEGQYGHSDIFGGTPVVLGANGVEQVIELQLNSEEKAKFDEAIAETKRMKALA
# [4] = inhibition of 3D7 malaria parasite growth – strain 3D7 (AID 2306);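 also: 0% = DMSO wells and 100% = chloroquine plus artemisinin control wells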; conditions: P. falciparum 3D7 erythrocytic growth, LDH absorbance, 72 h; at 2 µM; hits give high values
# [5] = biological target: Calcium-dependent protein kinase 1 (Plasmodium falciparum (isolate 3D7)) (UniProt P62344); experiment: PfCDPK1 kinase inhibitors, biochemical, TCAMS library (AID 1159585; cut-off not given, nearly all actives have IC50 up to about 0.98 µM;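 also: inhibitors leave more ATP so luminescence rises with inhibition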); conditions: recombinant PfCDPK1, Kinase-Glo ATP depletion luminescence
# Sequence of Calcium-dependent protein kinase 1 (Plasmodium falciparum (isolate 3D7)) (P62344 whole entry, looked up): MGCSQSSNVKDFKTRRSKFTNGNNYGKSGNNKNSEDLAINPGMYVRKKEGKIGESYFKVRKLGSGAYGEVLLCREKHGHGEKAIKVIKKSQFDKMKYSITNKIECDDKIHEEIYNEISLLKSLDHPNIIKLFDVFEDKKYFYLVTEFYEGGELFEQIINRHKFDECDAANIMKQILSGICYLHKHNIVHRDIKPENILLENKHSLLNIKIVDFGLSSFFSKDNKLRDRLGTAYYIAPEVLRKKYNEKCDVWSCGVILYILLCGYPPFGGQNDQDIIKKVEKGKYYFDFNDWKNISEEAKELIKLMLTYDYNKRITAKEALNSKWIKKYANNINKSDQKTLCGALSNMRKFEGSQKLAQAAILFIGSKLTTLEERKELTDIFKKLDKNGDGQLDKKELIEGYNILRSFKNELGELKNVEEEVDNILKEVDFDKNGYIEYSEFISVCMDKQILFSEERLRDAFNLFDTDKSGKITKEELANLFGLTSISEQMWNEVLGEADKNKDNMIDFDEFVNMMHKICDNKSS
# [6] = biological target: Plasmodium falciparum protein kinase 6 (PK6, PF3D7_1337100) (UniProt Q8IDW1); experiment: PfPK6 kinase inhibitors, biochemical, TCAMS library (AID 1159586); conditions: recombinant PfPK6, Kinase-Glo ATP depletion luminescence
# Sequence of Plasmodium falciparum protein kinase 6 (PK6, PF3D7_1337100) (Q8IDW1 1-305): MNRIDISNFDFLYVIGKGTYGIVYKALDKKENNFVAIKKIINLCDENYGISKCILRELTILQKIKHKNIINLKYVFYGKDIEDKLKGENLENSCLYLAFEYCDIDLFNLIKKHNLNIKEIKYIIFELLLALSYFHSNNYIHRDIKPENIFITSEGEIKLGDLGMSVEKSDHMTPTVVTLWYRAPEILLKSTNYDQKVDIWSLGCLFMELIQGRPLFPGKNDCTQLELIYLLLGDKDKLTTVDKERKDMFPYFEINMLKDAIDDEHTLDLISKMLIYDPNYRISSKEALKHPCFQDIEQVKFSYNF
# [7] = biological target: Protein kinase 7 (PK7), Plasmodium falciparum 3D7 (PF3D7_0213400) (UniProt Q7YTF7); experiment: inhibition of Plasmodium PK7 catalytic activity – biochemical, TCAMS antimalarial set, Kinase-Glo luminescence (AID 1159587); conditions: recombinant PfPK7, Kinase-Glo ATP depletion luminescence
# Sequence of Protein kinase 7 (PK7), Plasmodium falciparum 3D7 (PF3D7_0213400) (Q7YTF7 1-343): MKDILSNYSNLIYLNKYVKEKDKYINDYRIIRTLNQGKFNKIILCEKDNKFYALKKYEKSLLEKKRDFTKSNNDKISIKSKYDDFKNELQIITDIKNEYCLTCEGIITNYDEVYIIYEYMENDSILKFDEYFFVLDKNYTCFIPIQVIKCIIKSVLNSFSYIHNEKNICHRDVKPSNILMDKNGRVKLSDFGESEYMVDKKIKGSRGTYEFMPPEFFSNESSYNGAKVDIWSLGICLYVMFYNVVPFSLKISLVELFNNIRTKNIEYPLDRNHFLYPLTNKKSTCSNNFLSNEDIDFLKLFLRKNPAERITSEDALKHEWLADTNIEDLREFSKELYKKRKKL
# [8] = biological target: Calcium-dependent protein kinase 4 (Plasmodium falciparum (isolate 3D7)) (UniProt Q8IBS5); experiment: PfCDPK4 kinase inhibitors, biochemical, TCAMS library (AID 1159588; cut-off not given, nearly all actives have IC50 up to about 0.91 µM); conditions: recombinant PfCDPK4, Kinase-Glo ATP depletion luminescence
# Sequence of Calcium-dependent protein kinase 4 (Plasmodium falciparum (isolate 3D7)) (Q8IBS5 whole entry, looked up): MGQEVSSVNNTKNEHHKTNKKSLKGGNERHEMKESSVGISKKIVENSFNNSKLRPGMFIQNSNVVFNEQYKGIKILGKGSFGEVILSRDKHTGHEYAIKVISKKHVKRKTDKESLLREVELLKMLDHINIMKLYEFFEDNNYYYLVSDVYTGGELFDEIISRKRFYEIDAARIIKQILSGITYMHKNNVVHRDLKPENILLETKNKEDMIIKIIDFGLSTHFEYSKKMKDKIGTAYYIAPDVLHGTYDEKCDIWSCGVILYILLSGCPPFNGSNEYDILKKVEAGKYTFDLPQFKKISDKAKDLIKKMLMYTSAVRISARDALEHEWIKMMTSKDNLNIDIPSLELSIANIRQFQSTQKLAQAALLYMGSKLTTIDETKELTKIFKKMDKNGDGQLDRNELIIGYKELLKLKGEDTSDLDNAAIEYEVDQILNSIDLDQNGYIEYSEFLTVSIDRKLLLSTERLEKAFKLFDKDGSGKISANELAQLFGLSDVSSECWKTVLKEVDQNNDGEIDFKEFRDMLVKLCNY
Compound,growth inhibition [1],inhibition [2],inhibition [3],growth inhibition [4],outcome [5],outcome [6],outcome [7],outcome [8]
O=C(NCCc1ccc(O)cc1)n1c2ccccc2c2ccccc21,76% (active),3%,-1%,83% (active),inactive,inactive,inactive,inactive
CCOc1ccc2c(NN=Cc3cc(OC)c(OC)c(OC)c3)cc(C)nc2c1,99% (active),18%,-4%,101% (active),inactive,inactive,inactive,inactive
Cc1cccc2[nH]c(-c3cccc(-c4ccc(NC(=O)c5ccncc5)cc4)c3)nc12,74% (active),34%,-5%,98% (active),inactive,inactive,inactive,inactive
CCNc1cc(C(=O)N[C@@H](Cc2ccccc2)[C@H](O)CNCc2cc(OC)cc(OC)c2)cc(N2CCCC2=O)c1,75% (active),-7%,2%,100% (active),inactive,inactive,inactive,inactive
Cc1ccc(Cn2cnc(N3CC(C)NC(C)C3)cc2=O)cc1NC(=O)Nc1ccc(-c2ccccc2)cc1 (stereo unspecified),15%,18%,4%,96% (active),inactive,inactive,inactive,inactive
COc1ccc(CN2CCC2=O)c(OC)c1,96% (active),0%,-6%,98% (active),inactive,inactive,inactive,inactive
CC(C)c1ccc(NC(=O)c2ccc(C(=O)NC3CCN(Cc4ccccc4)CC3)cc2)cc1,7%,30%,-3%,88% (active),inactive,inactive,inactive,inactive
O=C(Cc1ccccc1)NC(c1ccco1)c1cc(Cl)c2cccnc2c1O (stereo unspecified),93% (active),44%,-1%,89% (active),inactive,inactive,inactive,inactive
CC(C)(C)c1ccc(CN2CCC(NC(=O)c3ccc(-c4cccc(F)c4)s3)CC2)cc1,24%,35%,0%,92% (active),inactive,inactive,inactive,inactive
CS(=O)(=O)c1ccc2nc(-c3cc(-c4cccc(F)c4)cnc3N)[nH]c2c1,71% (active),33%,4%,102% (active),inactive,inactive,inactive,inactive
COc1ccc(-c2cnc3ccc(NCc4ccc(S(N)(=O)=O)cc4)nn23)cc1,99% (active),19%,-2%,96% (active),inactive,inactive,inactive,inactive
c1ccc(CN2CCC(NCc3ccc(-c4cncc5ccccc45)cc3)CC2)cc1,19%,21%,-3%,98% (active),inactive,inactive,inactive,inactive
N#Cc1ccc(N(CCNS(=O)(=O)c2cc(Br)c(Cl)s2)Cc2ccccc2C(F)(F)F)cc1C(F)(F)F,57% (active),3%,-1%,92% (active),inactive,inactive,inactive,inactive
CCCCCCN1CCN(Cc2cccc(NC(=O)c3ccc(Cl)c(Cl)c3)c2)CC1,51% (active),31%,-4%,85% (active),inactive,inactive,inactive,inactive
CCCN(CCC)CCCNc1ccc(C(=O)Nc2ccc(OCC)cc2)cc1[N+](=O)[O-],2%,7%,-4%,89% (active),inactive,inactive,inactive,inactive
CCc1cc(CNC2CCN(CCc3c(F)cnc4ccc(OC)nc34)CC2)cc2c1OCCO2,94% (active),46%,1%,100% (active),inactive,inactive,inactive,inactive
Cc1ccc(F)cc1S(=O)(=O)N1CCCCC(c2ccc(C(F)(F)F)cc2)=N1,75% (active),8%,7%,82% (active),inactive,inactive,inactive,inactive
O=C(NCc1cccc(OC(F)(F)F)c1)c1cnc2c(c1)nc(-c1cnc(-c3ccccc3)[nH]1)n2CCc1cnc[nH]1,47%,0%,-10%,99% (active),inactive,inactive,inactive,inactive
O=C(Cc1cccc(Cl)c1)N1CCc2cc3nccc(N4CCN5CCC[C@H]5C4)c3cc21,4%,14%,4%,96% (active),inactive,inactive,inactive,inactive

Compound,growth inhibition [1],inhibition [2],inhibition [3],growth inhibition [4],outcome [5],outcome [6],outcome [7],outcome [8]
C[C@@H](Nc1nc(NCc2ccccc2)c2sccc2n1)c1ccccc1,75% (active),31%,-4%,91% (active),inactive,inactive,inactive,inactive
COc1ccc(OCCON)cc1,-3%,0%,-2%,98% (active),inactive,inactive,inactive,inactive
CC[C@H](C)CNC(=O)c1ccnc(-c2ccc(CN3CCC(N4CCCC4)CC3)cc2)c1,84% (active),13%,-2%,99% (active),inactive,inactive,inactive,inactive
Cc1cccc(C)c1CNc1ccnc2cc(C#N)ccc12,99% (active),20%,-1%,100% (active),inactive,inactive,inactive,inactive
COc1ccc2ncc(F)c(CCN3C[C@H](CNCc4ccc5c(n4)NC(=O)CS5)[C@H](O)C3)c2c1,34%,-3%,-3%,92% (active),inactive,inactive,inactive,inactive
Cc1cccc2[nH]c(-c3ccc(-c4ccc(CN5CC(C)OC(C)C5)cc4)cc3)nc12 (stereo unspecified),96% (active),37%,3%,97% (active),inactive,inactive,inactive,inactive
O=C(/C=C/c1ccc(Cl)c(Cl)c1)NCCCCCN1CC[C@H](NC(=O)c2sc3ccccc3c2Cl)C1,3%,26%,-2%,97% (active),inactive,inactive,inactive,inactive
Cc1nc(-c2cccc(Nc3nccc(NCC(O)c4ccccc4)n3)c2)cs1 (stereo unspecified),82% (active),43%,3%,99% (active),inactive,inactive,inactive,inactive
COc1cc2c(c(Cl)c1OC)CCN(Cc1ccccc1)CC2c1ccc(NC(=O)C(F)(F)F)cc1 (stereo unspecified),79% (active),0%,-2%,85% (active),inactive,inactive,inactive,inactive
Nc1nc(N)c2c(ccc3c2ccn3Cc2ccc(F)cc2)n1,96% (active),66% (active),1%,97% (active),inactive,inactive,inactive,inactive
O=C(Nc1ccc(-c2nc3ccccc3[nH]2)cc1)c1ccc(-c2cccc([N+](=O)[O-])c2)o1,97% (active),47%,-2%,101% (active),inactive,inactive,inactive,inactive
Cc1cccc(CNc2nc(C)cc(N[C@@H](Cc3ccccc3)C(=O)NCCc3ccccc3)n2)c1,85% (active),24%,2%,99% (active),inactive,inactive,inactive,inactive
O=S(=O)(Nc1cccc(CCN2CCC(N3CCCCC3)CC2)c1)c1ccccc1C(F)(F)F,32%,21%,1%,82% (active),inactive,inactive,inactive,inactive
CN(C)CCOc1ccc(-c2cc(-c3ccncc3)c(-c3ccc(Cl)c(O)c3)[nH]2)cc1,100% (active),25%,-2%,98% (active),inactive,inactive,inactive,inactive
Oc1ccc(Nc2nc(N3CCCC3)c3ccccc3n2)cc1,100% (active),10%,-6%,102% (active),inactive,inactive,inactive,inactive
Cc1ccc2c(OCCN3CCC(Cc4ccc5c(c4)NC(=O)CO5)CC3)cc(F)cc2n1,21%,24%,-2%,89% (active),inactive,inactive,inactive,inactive
Cc1cc(N[C@@H](Cc2ccccc2)C(=O)Nc2ccccc2)nc(NCCc2ccccn2)n1,50% (active),-3%,-1%,97% (active),inactive,inactive,inactive,inactive
CCC1N=C(N)N=C(N)N1OCCCOc1c(Cl)cc(Cl)cc1Cl (stereo unspecified),96% (active),67% (active),2%,95% (active),inactive,inactive,inactive,inactive
